Measured values published in PubChem BioAssay (NCI).
Compounds without any hit were thinned out: in the full panel of roughly 79,000, 15% have a hit. Values without a mark were called inactive. Calls of active or inactive are those of the source. Cut-off read from the data, not from the text of the source: active = growth inhibition above about 70%; inactive = the rest.

Key:
[1] = NCI Yeast Anticancer Drug Screen. Data for the rad50 strain (AID 155);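 note: 0% = growth of vehicle-only cultures of the same strain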; conditions: S. cerevisiae rad50 strain growth inhibition, stronger effect = higher value
How it was run: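 Cells are treated with compound, grown, and their growth is then scored against vehicle-only cultures of the same repair-deficient yeast strain.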

[2] = NCI Yeast Anticancer Drug Screen. Data for the mec2-1 strain (AID 157); conditions: S. cerevisiae mec2-1 strain, stronger effect = higher value
How it was run: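 Compounds were applied to mec2-1 yeast cells. Their growth was then compared with that of vehicle-treated cultures to give growth inhibition.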

[3] = NCI Yeast Anticancer Drug Screen. Data for the sgs1 mgt1 strain (AID 161);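 note: 0% = growth of cultures given vehicle only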; conditions: S. cerevisiae sgs1 mgt1 strain, stronger effect = higher value
How it was run: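 Growth of a repair-deficient yeast mutant was monitored after compound treatment and expressed as inhibition relative to vehicle-treated cultures.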

[4] = NCI Yeast Anticancer Drug Screen. Data for the cln2 rad14 strain (AID 165);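 note: 0% = growth equal to vehicle treated cultures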; conditions: S. cerevisiae cln2 rad14 strain, stronger effect = higher value
How it was run: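 Strain: cln2 rad14 yeast, altered in cell cycle control and DNA damage repair. Read-out: growth inhibition vs vehicle.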

[5] = NCI Yeast Anticancer Drug Screen. Data for the bub3 strain (AID 167); conditions: S. cerevisiae bub3 mutant strain, stronger effect = higher value
How it was run: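 Part of a panel of yeast mutants defective in DNA damage repair or cell cycle regulation. Each strain is grown with compound, and inhibition is calculated relative to solvent-treated cultures.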

[6] = NCI Yeast Anticancer Drug Screen. Data for the mlh1 rad18 strain (AID 175); conditions: S. cerevisiae mlh1 rad18 strain growth inhibition, stronger effect = higher value
How it was run: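 A repair-deficient yeast strain is exposed to test compound, and growth is scored relative to vehicle-treated controls.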

[7] = at 5.0 µM (retest, dose inferred, filed as 0.5)
[8] = at 50.0 µM (retest, dose inferred, filed as 5.0)

| SMILES | growth inhibition [1, 7] | growth inhibition [1, 8] | growth inhibition ([1]; at 50.0 µM) | growth inhibition [2, 7] | growth inhibition [2, 8] | growth inhibition ([2]; at 50.0 µM) | growth inhibition [3, 7] | growth inhibition [3, 8] | growth inhibition ([3]; at 50.0 µM) | growth inhibition [4, 7] | growth inhibition [4, 8] | growth inhibition ([4]; at 50.0 µM) | growth inhibition [5, 7] | growth inhibition [5, 8] | growth inhibition ([5]; at 50.0 µM) | growth inhibition [6, 7] | growth inhibition [6, 8] | growth inhibition ([6]; at 50.0 µM) |
| --- | --- | --- | --- | --- | --- | --- | --- | --- | --- | --- | --- | --- | --- | --- | --- | --- | --- | --- |
| O=C1CN=C(c2ccccc2)N(c2ccccc2)N1 | -1% | 96% (active) | 94% (active) | -6% | 97% (active) | 96.5% (active) | -15% | 96% (active) | 94.5% (active) | 2% | 93% (active) | 85% (active) | 8% | 97% (active) | 94.7% (active) | -1% | 94% (active) | 94.4% (active) |
| CCOC(=O)C(NC(C)=O)[CH](c1ccc(OC)cc1)[Sn]([c]1ccccc1)([c]1ccccc1)[c]1ccccc1 (configuration not stated) | 99% (active) | 99% (active) | 48.6% | 99% (active) | 99% (active) | 58.1% | 99% (active) | 99% (active) | 48.2% | 98% (active) | 99% (active) | 99% (active) | 99% (active) | 98% (active) | 47.4% | 99% (active) | 99% (active) | 85.4% (active) |
| CCOC(=O)Cc1nc2ccccc2s1 | 3% | 100% (active) | 99.2% (active) | 2% | 100% (active) | 99.6% (active) | 6% | 99% (active) | 99.5% (active) | 6% | 98% (active) | 99.2% (active) | 9% | 99% (active) | 98.8% (active) | 2% | 99% (active) | 99.3% (active) |
| Cc1ccc2c(c1)C1(SCC(=O)N1c1ccc(Cl)cc1)C(=O)N2 (configuration not stated) | 1% | 57% | 48.6% | 6% | 36% | 16.4% | 5% | 62% | 77.8% (active) | -1% | 28% | 20.8% | 4% | 74% (active) | 64.9% | -5% | 69% | 67.9% |
| C#CCCCCCOC(=O)c1cc([N+](=O)[O-])cc([N+](=O)[O-])c1 | 97% (active) | 99% (active) | 98.5% (active) | 99% (active) | 99% (active) | 99% (active) | 99% (active) | 99% (active) | 99% (active) | 95% (active) | 98% (active) | 98.1% (active) | 98% (active) | 99% (active) | 99.2% (active) | 99% (active) | 99% (active) | 98% (active) |
| Cc1ccc(OC/C=C/c2ccc(Cl)cc2)cc1 | -2% | 75% (active) | 77.2% (active) | 0% | 88% (active) | 53.1% | 16% | 91% (active) | 85.2% (active) | -2% | 84% (active) | 65% | 2% | 86% (active) | 67.4% | 5% | 90% (active) | 85.2% (active) |
| COC(=O)/C=C1/OC(c2ccccc2)=C(C)C1=O | 6% | 6% | 30.7% | 18% | 18% | 30.7% | 14% | 14% | 48.9% | -6% | -6% | -7.85% | 0% | 0% | 5.8% | 8% | 8% | 42.6% |
| COc1ccc(NC2Oc3cc4c(cc3C(c3cccc(OC)c3OC)C2C)OCO4)cc1 (configuration not stated) | -24% | 17% | 48% | -13% | -15% | 49.5% | -6% | -1% | 47.9% | -10% | 12% | 41.1% | -32% | 13% | 65.3% | -19% | 9% | 71.3% (active) |
| CC(Cc1ccccc1)NN1CCOC(c2ccccc2)C1C (configuration not stated) | 2% | 66% | 32.1% | -2% | 56% | 56.8% | 0% | 78% (active) | 64.2% | -1% | 16% | 13.1% | 9% | 59% | 46% | -3% | 72% (active) | 73% (active) |
| COC(=O)c1ccc(C)cc1C1CN=NC12Cc1cccc(C)c1C2=O (configuration not stated) | 1% | 9% | 26.8% | -1% | 10% | 24.9% | 16% | 22% | 8.65% | 5% | 10% | 83.5% (active) | -2% | 23% | 41.8% | -1% | 6% | 2.55% |
| Oc1ccccc1C(=NNc1ccccc1)c1ccccc1O | 40% | 96% (active) | 94.8% (active) | 27% | 98% (active) | 94.8% (active) | 46% | 97% (active) | 94.8% (active) | 49% | 97% (active) | 95.8% (active) | 42% | 98% (active) | 95.8% (active) | 70% (active) | 98% (active) | 90.9% (active) |
| Nc1ccccc1Nc1c([N+](=O)[O-])cc(C(F)(F)F)cc1[N+](=O)[O-] | 53% | 78% (active) | 89.2% (active) | 41% | 55% | 92.3% (active) | 48% | 69% | 92.7% (active) | 42% | 55% | 85.5% (active) | 46% | 61% | 91.4% (active) | 51% | 76% (active) | 90.5% (active) |
| C=C(C)C1(C(=O)OCC(Cl)(Cl)Cl)NC(=O)C(NC(=O)COc2ccccc2)=CO1 (configuration not stated) | 26% | 66% | 94.8% (active) | 4% | 68% | 86.8% (active) | 8% | 56% | 94.5% (active) | 6% | 31% | 61.1% | 3% | 44% | 85% (active) | 3% | 51% | 93% (active) |
| O=C(O)Cc1c[nH]c2ccccc12 | 46% | -3% | 51% | 31% | 7% | 64% | 42% | -2% | 94% (active) | 9% | -12% | 49% | 85% (active) | -8% | 92.5% (active) | 84% (active) | -2% | 91.2% (active) |
| CCCCCCCCCCCCCCCCCC(=O)Nc1ccn(C2OC(CO)C(O)C2O)c(=O)n1 (configuration not stated) | 19% | 4% | 75.2% (active) | 9% | 15% | 83.6% (active) | 43% | 41% | 67.8% | 40% | 45% | 80.2% (active) | 48% | 43% | 82.3% (active) | 15% | 4% | 82.8% (active) |
| Cc1ccc[n+](CC(=O)C2CCC3C4CC=C5CC(O)CCC5(C)C4CCC23C)c1 (configuration not stated) | 2% | 28% | 95.4% (active) | 1% | 24% | 98.2% (active) | 5% | 64% | 98.8% (active) | 6% | 25% | 90.1% (active) | 3% | 27% | 96.8% (active) | -4% | 24% | 98% (active) |
| Cc1ccc(S(=O)(=O)OC2COC3C(OS(=O)(=O)c4ccc(C)cc4)COC23)cc1 (configuration not stated) | -2% | -13% | 19.6% | -7% | 4% | 9.8% | 12% | -27% | 26.4% | 1% | -5% | 46% | 0% | -11% | 96.6% (active) | -39% | -63% | 4% |
| OC(OC/C(I)=C(/I)COC(O)C(Cl)(Cl)Cl)C(Cl)(Cl)Cl (configuration not stated) | 28% | 96% (active) | 97.2% (active) | 34% | 94% (active) | 96.9% (active) | -2% | 86% (active) | 94.8% (active) | -10% | 70% (active) | 76.7% (active) | 1% | 94% (active) | 93.1% (active) | 13% | 95% (active) | 97.1% (active) |
| CC(C)N=C(NC(C)C)SCCCCCCSC(=NC(C)C)NC(C)C | 2% | -2% | 12.3% | -1% | 1% | -17.2% | -7% | 1% | 2.4% | -6% | -1% | 76.2% (active) | 3% | -2% | -16.2% | -1% | -5% | 6.9% |
